High-throughput results deposited in PubChem BioAssay by National Center for Advancing Translational Sciences (NCATS).
VACV mCherry inh = vaccinia inhibition (mCherry reporter). Potency, µM (highest dose often 36.5 µM), without a hit: at the highest dose activity change, negative = inhibition, hits mostly inhibitors. Vaccinia virus mCherry reporter infection, fluorescence. hit rate 0.63% among 310,000. AID 720579; calls by dose curve; tested in A549 cells; also: potency is read from the fitted curve at half-maximal effect; % is scaled to controls: 0 for no effect and ±100 for the full control effect; nearly all actives have a fitted effect of over 35% in size
Shiga toxin inh = blocks Shiga toxin action in Vero cells | Vero cells, Shiga toxin protein synthesis inhibition reporter | hit rate 9.2% among 290,000 | inhibition, % at 38.7 µM; in the data active = inhibition mostly above about 28%, no sharp cut-off; inactive = mostly below about 43%; also: 0% is about no effect
CHX counter-1 = counter-screen for Shiga toxin inhibitors: cycloheximide protein synthesis inhibition | cell reporter, cycloheximide protein synthesis inhibition counterscreen | max response, % | hit rate 12% among 300,000 | AID 2314; in the data active = max response mostly above about 13%, no sharp cut-off; inactive = mostly below about 14%; also: read at 38.3 µM for the half of the compounds with a filed dose; 0% is about no effect
MARV entry inh = inhibitors of Marburg virus binding or cell entry | Marburg virus pseudotyped entry inhibition, cell reporter | Potency, µM (top dose mostly 37.8 µM), without a hit: at the highest dose activity change, negative = inhibition, hits mostly inhibitors | hit rate 1.8% among 300,000; calls by dose curve; tested in HEK293 cells; also: potency is read from the fitted curve at half-maximal effect; % is scaled to controls: 0 for no effect and ±100 for the full control effect
VACV Venus inh = inhibitors of vaccinia virus (Venus reporter); AID 720580; hit rate 0.46% among 330,000; Potency, µM (doses to about 36.5 µM), for inactives: at the top dose activity change, negative = inhibition, usual class: inhibitors; Vaccinia virus Venus reporter expression, fluorescence; calls by dose curve; tested in A549 cells; also: potency is read from the fitted curve at half-maximal effect; % is scaled to controls: 0 for no effect and ±100 for the full control effect; nearly all actives have a fitted effect of over 30% in size
Lassa entry inh = blocks Lassa virus binding to or entry into cells. Lassa virus pseudotype entry inhibition, cell reporter. Potency, µM (titrated, usually from 37.9 µM), without a hit: top-dose activity change, negative = inhibition, hits mostly inhibitors. hit rate 1.2% among 300,000; calls by dose curve; tested in HEK293 cells; also: potency is read from the fitted curve at half-maximal effect; % is scaled to controls: 0 for no effect and ±100 for the full control effect; nearly all actives have a fitted effect of over 50% in size
CHX counter-2 = counter-screen for Shiga toxin inhibitors: cycloheximide protein synthesis block; shares compounds with Shiga toxin inh; Cycloheximide counterscreen, protein synthesis reporter, Shiga toxin assay; Potency, µM (titrated, usually from 38.3 µM), without a hit: top-dose activity (activation), usual class: activators; hit rate 3% among 510; calls by dose curve; also: potency is read from the fitted curve at half-maximal effect; 0% is about no effect
Active calls of the source: *; i = inactive; ? = inconclusive; . = not tested or not shown; + = active, no number; [ ] = dose if it differs, or a comment. The full list was thinned out, with hits kept by preference.

SMILES	VACV mCherry inh	Shiga toxin inh	CHX counter-1	MARV entry inh	VACV Venus inh	Lassa entry inh	CHX counter-2
O=C(/C=C/c1ccccc1)NCCc1ccc2c(c1)OCCO2	-10.6%	36.2*	7.6	-21.6%	-10.5%	?	-0.8%
COc1ccc(C(=O)c2ccc(OC)c(OC)c2)cc1OC	.	16.1	-4.2	2.3%	.	4.0%	.
CC(=O)c1ccc(Sc2ccccc2)cc1	.	12.5	19.1	1.4%	.	-0.2%	.
O=C(NCCN1C(=O)S/C(=C\c2ccc(Cl)cc2)C1=O)c1ccc(F)c(S(=O)(=O)N2CCOCC2)c1	-9.7%	33.5*	-1.0	7.3%	-4.9%	3.8%	?
COc1cc(/C=C(\C#N)c2nc3ccccc3[nH]2)cc(OC)c1O	?	63.7*	9.1	-20.2%[46.1 µM]	i	2.1%[46.1 µM]	?
S=C(NC1CCCCC1)N1CCN(C2CCCCC2)CC1	-5.1%	13.4	14.4	0.1%[46.1 µM]	-13.9%	1.3%	.
O=C(Nc1cccc(-c2nc3ccccc3o2)c1)c1cccc2c(Cl)cccc12	-3.3%	.	.	8.0%[46.1 µM]	-8.6%	-15.4%[46.1 µM]	.
CCC(=O)N1CCc2cc(S(=O)(=O)CCC(=O)N3CCN(c4cc(C)ccc4C)CC3)ccc21	-2.2%	.	.	9.7%[46.1 µM]	-1.8%	8.9%[46.1 µM]	.
Cc1ccccc1-c1cn(-c2ccccc2)c(=S)[nH]1	?	5.6	-4.1	-14.3%[46.1 µM]	-2.1%	-28.4%	.
Cc1ccccc1OCc1ccc(-c2nc(C#N)c(NCCCN(C)C)o2)o1	-11.9%[7.34 µM]	.	.	?	-12.2%[7.34 µM]	0.8%[46.1 µM]	.
O=C(Sc1cccc2cccnc12)c1ccccc1Br	.	40.7*	7.6	.	.	.	9.3%
Cc1ccc(S(=O)(=O)CC(=O)Nc2nc3c(C)cc(C)cc3s2)cc1	-13.9%	.	.	.	-2.7%	-1.8%[46.1 µM]	.
CC1(C)OCC(N)(CO)CO1	?	.	.	.	-8.0%	.	.
CC1(C)Cc2nc(-c3ccccc3)nc(NNC(=O)c3ccco3)c2CO1	-7.6%	-8.3	-1.3	5.9%	-8.5%	-0.4%	.
Cc1c(C(=O)NCc2ccc(N(C)C)cc2)oc2c1-c1nn(Cc3cccc(Cl)c3)cc1CC2	-22.6%	.	.	.	-18.5%	14.8%[46.1 µM]	.
COc1ccc(N2CCN(C(=O)c3cc4c(=O)oc5ccc(C)cc5c4s3)CC2)cc1	5.5%	.	.	?	-10.3%	3.6%[46.1 µM]	.
Cc1cc(CNC(=O)c2cnn(-c3nccc(-c4cc(C)sc4C)n3)c2C2CC2)on1	-2.8%	.	.	.	-2.8%	.	.
Cn1c(CN2CCCCC2)nc2cc(NC(=O)c3ccc(Cl)cc3)ccc21	?	26.9*	1.9	20.6µM*	-23.8%	18.5%[46.1 µM]	5.7%
O=C/C=C/c1ccccc1	40.7%	63.9*	16.4	.	-11.4%	.	?
CC(=O)c1sc(NC(=O)c2cccs2)nc1C	.	23.6	10.1	.	.	.	.
CCOC(=O)C1=C(c2ccccc2)NC(=O)NC1c1cc(Cl)c(O)c(OC)c1 (centres undefined)	-26.8%	8.2	20.3	?	-12.8%	-18.5%[46.1 µM]	.
CS(=O)(=O)N(CC(=O)Nc1ccccc1Sc1ccccc1)C1CCCCC1	.	44.3*	5.1	?	.	5.0%	-0.7%
O=C(N/N=C/c1cccc2ccccc12)C(=O)N1CCCC1	i	24.2	0.0	-9.3%[46.1 µM]	-7.4%	-22.2%[46.1 µM]	.
Cc1csc(SCC(=O)Nc2ncc(Cl)c(C)c2Cl)n1	i	21.3*	9.3	1.7%[46.1 µM]	-15.6%	-1.5%	0.5%
CCSC(C)CC1C/C(=N/O)c2c(CC)noc2C1 (centres undefined)	-19.8%	4.1	2.9	?	-7.3%	-5.4%	.
SMILES	VACV mCherry inh	Shiga toxin inh	CHX counter-1	MARV entry inh	VACV Venus inh	Lassa entry inh	CHX counter-2
CCOC(=O)c1sc(N2N=C(C)/C(=C\c3ccc(OCC(=O)OC)cc3)C2=O)nc1C	-13.3%	-5.1	-2.7	-9.2%	-3.4%	18.8%	.
COc1ccc(C2=CC(c3ccc(C)cc3)n3nnnc3N2)cc1 (centres undefined)	.	68.9*	-2.4	22.2%	.	-14.7%	3.7%
Cc1ccc(NC(=O)CN2C(=O)CCc3cc(S(=O)(=O)N4CCCCC4)ccc32)cc1N(C)C	-21.0%	.	.	.	-10.8%	-3.3%[46.1 µM]	.
COc1ccc(-c2nnc3sc(-c4ccccc4OC)nn23)cc1	.	86.7*	1.4	-0.2%	.	-2.0%	-2.4%
O=C(c1ccco1)N1CCN(C(=O)c2cc(-c3ccccn3)nc3ccc(Cl)cc23)CC1	3.3%	31.6*	4.9	-10.2%	3.2%	?	-0.9%
CC(C)CC1=C/C(=C/c2ccc(-c3ccccc3)o2)C(=O)O1	-11.4%	40.4*	8.8	?	18.9%	-1.9%	0.4%
CCCCn1c(SCC(=O)c2ccccc2)nc2c1c(=O)[nH]c(=O)n2C	.	15.6*	-1.0	?	?	-0.7%	0.0%
CN(Cc1ccc(F)cc1)C(=O)c1cc(COc2ccc(F)cc2F)on1	i	-10.6	-2.5	-10.5%[46.1 µM]	-0.9%	-12.4%[46.1 µM]	.
CC(C)NC(=O)c1onc(CSc2nc3ccccc3[nH]2)c1C(=O)NC(C)C	i	-3.3	-2.1	.	-19.0%	.	.
CN(C(=O)c1ccc2c(=O)n3c(nc2c1)CCCCC3)c1ccccc1	-21.4%	+	13.4	-17.6%	-13.6%	-20.0%	4.0%
CCOC(=O)C(C)n1cnc2c(cnn2-c2ccc(Cl)cc2)c1=O (centres undefined)	i	-24.6	10.6	5.8%	-13.8%	-23.9%	.
COc1ccc(N2CCN(Cc3csc(C)c3-c3ccc(C)cc3)CC2)cc1	-12.8%	39.8*	-3.1	?	-2.4%	?	-2.5%
Cc1cccc(NC(=O)CCN2C(=O)c3ccccc3S2(=O)=O)c1C	i	16.9*	-1.4	.	-7.9%	.	3.5%
CN(C)C(=O)CCc1ccc2c3c([nH]c2c1)[C@]1(C)[C@@H](C(=O)N2CCOCC2)C[C@H](CC(=O)NCc2cccc(C(F)(F)F)c2)C(=O)N1CC3	i	.	.	.	-22.5%	.	.
NS(=O)(=O)c1cc(C(=O)NCC2CCCCC2)ccc1Cl	0.8%	56.0*	-3.2	-2.3%[46.1 µM]	2.4%	0.6%[46.1 µM]	1.6%
Cc1ccc(-c2nnc(SCC(=O)NC3CCCC3)n2C)cc1	0.3%	68.9*	-1.8	10.7%[46.1 µM]	-7.3%	-13.9%	-0.6%
CCOC(=O)Nc1ccc2c(c1)Nc1ccccc1S2	.	31.1*	16.9	?	.	-15.0%	2.1%
Cn1c(CSCc2ccc(F)cc2)n[nH]c1=S	.	-2.7	1.1	.	.	.	.
O=C(Nc1nnc(Cc2ccccc2)s1)c1cccnc1	3.1%	58.9*	-2.2	2.9%[46.1 µM]	-8.4%	-16.0%	-1.0%
Oc1ccc(NC(=S)Nc2ccc(F)cc2)cc1	.	36.3	9.2	.	.	.	.
CCCC(=O)Nc1nc(CC(=O)OCC)cs1	-1.7%	-0.8	21.0	21.1%[46.1 µM]	-9.0%	7.1%	.
O=C(/C=C/c1ccc(Cl)cc1)N1CCN(Cc2ccccc2)CC1	-24.7%	25.1*	9.2	?	-19.0%	0.1%	3.0%
Cc1ccc(NC(=O)c2cccc(N3C(=O)C4C5C=CC(C5)C4C3=O)c2)cc1C (centres undefined)	.	17.5*	6.4	.	.	.	3.0%
